This is part of a sample that, as a whole, favours compounds with a hit. Of some 79,000 tested, about 15% had one in any assay. Values without a mark were called inactive. Activity calls are given as the source filed them. Cut-off read from the data, not from the text of the source: active = growth inhibition above about 70%; inactive = the rest.
Assays:
[1] = NCI Yeast Anticancer Drug Screen. Data for the rad50 strain (AID 155);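 note: 0% = growth of vehicle-only cultures of the same strain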; settings: S. cerevisiae rad50 strain growth inhibition, stronger effect = higher value
Summary of the method: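 Cells are treated with compound, grown, and their growth is then scored against vehicle-only cultures of the same repair-deficient yeast strain.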

[2] = NCI Yeast Anticancer Drug Screen. Data for the mec2-1 strain (AID 157); settings: S. cerevisiae mec2-1 strain, stronger effect = higher value
Summary of the method: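 Readout is yeast growth inhibition, normalised to vehicle-treated controls, in the mec2-1 strain exposed to compound.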

[3] = NCI Yeast Anticancer Drug Screen. Data for the sgs1 mgt1 strain (AID 161);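 note: 0% = growth of cultures given vehicle only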; settings: S. cerevisiae sgs1 mgt1 strain, stronger effect = higher value
Summary of the method: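 Percent growth inhibition was derived by comparing compound-exposed mutant yeast with vehicle-exposed cultures. The strain carries alterations in DNA damage repair.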

[4] = NCI Yeast Anticancer Drug Screen. Data for the cln2 rad14 strain (AID 165);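 note: 0% = growth equal to vehicle treated cultures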; settings: S. cerevisiae cln2 rad14 strain, stronger effect = higher value
Summary of the method: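 Relative to vehicle controls, growth inhibition of compound-treated cln2 rad14 yeast was recorded.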

[5] = NCI Yeast Anticancer Drug Screen. Data for the bub3 strain (AID 167); settings: S. cerevisiae bub3 mutant strain, stronger effect = higher value
Summary of the method: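 Part of a panel of yeast mutants defective in DNA damage repair or cell cycle regulation. Each strain is grown with compound, and inhibition is calculated relative to solvent-treated cultures.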

[6] = NCI Yeast Anticancer Drug Screen. Data for the mlh1 rad18 strain (AID 175); settings: S. cerevisiae mlh1 rad18 strain growth inhibition, stronger effect = higher value
Summary of the method: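 Test agents were incubated with a yeast strain of defined genotype (DNA damage repair defect). Inhibition of growth was derived by comparison with vehicle-exposed cultures.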

[7] = at 5.0 µM (retest, dose inferred, filed as 0.5)
[8] = at 50.0 µM (retest, dose inferred, filed as 5.0)

Structure (SMILES)	growth inhibition [1, 7]	growth inhibition [1, 8]	growth inhibition ([1]; at 50.0 µM)	growth inhibition [2, 7]	growth inhibition [2, 8]	growth inhibition ([2]; at 50.0 µM)	growth inhibition [3, 7]	growth inhibition [3, 8]	growth inhibition ([3]; at 50.0 µM)	growth inhibition [4, 7]	growth inhibition [4, 8]	growth inhibition ([4]; at 50.0 µM)	growth inhibition [5, 7]	growth inhibition [5, 8]	growth inhibition ([5]; at 50.0 µM)	growth inhibition [6, 7]	growth inhibition [6, 8]	growth inhibition ([6]; at 50.0 µM)
CCCCN(CCCC)CC(O)c1cc(-c2ccc(Cl)cc2)nc2c(-c3ccccc3)cccc12 (stereo not given)	-1%	30%	52.8%	-5%	13%	36.3%	0%	54%	80.8% (active)	-7%	22%	13.8%	-4%	24%	8.15%	0%	39%	66.7%
CCCCCCCCCCCCCCCCCC[N+](C)(C)Cc1ccc(C[N+](C)(C)CCCCCCCCCCCCCCCCCC)cc1	-5%	22%	1.5%	-3%	7%	35.3%	5%	51%	71.3% (active)	-2%	-9%	44.9%	-4%	11%	5.05%	-3%	26%	8.2%
COc1cc(/C=C/C(=O)c2ccc3ccccc3c2)cc(OC)c1OC	38%	40%	7.75%	49%	44%	11.3%	1%	45%	34.4%	22%	14%	-5.35%	22%	27%	41.9%	37%	44%	22.6%
CCCC/C=C(/CCCNCCCC)[Si](C)(C)C	70% (active)	97% (active)	91.8% (active)	72% (active)	99% (active)	93.7% (active)	90% (active)	99% (active)	94.2% (active)	73% (active)	98% (active)	92.8% (active)	90% (active)	99% (active)	92.7% (active)	91% (active)	98% (active)	91.9% (active)
Cc1ccccc1C(CC(=O)O)C(C)c1ccccc1 (stereo not given)	14%	53%	20.5%	18%	53%	88.8% (active)	9%	66%	77.9% (active)	13%	60%	73.2% (active)	32%	80% (active)	97.2% (active)	12%	45%	86.2% (active)
COc1ccc(CN2COc3c(cc(Cl)c4cccnc34)C2)cc1	6%	98% (active)	99.5% (active)	-2%	91% (active)	99.6% (active)	1%	98% (active)	99.7% (active)	4%	99% (active)	99.2% (active)	-2%	99% (active)	99.4% (active)	8%	99% (active)	99.5% (active)
COc1ccc(-c2ccccc2)cc1SCCC(=O)O	3%	15%	79.7% (active)	-1%	21%	70.5% (active)	4%	32%	48.3%	-7%	17%	77.7% (active)	0%	10%	65.2%	-2%	20%	87% (active)
Oc1c(Cl)cc(CN(Cc2cc(Cl)c(O)c(Cl)c2)C2CCCCC2)cc1Cl	10%	87% (active)	97.8% (active)	1%	88% (active)	98.9% (active)	2%	88% (active)	97.6% (active)	-17%	51%	98.2% (active)	-9%	88% (active)	97.6% (active)	-12%	95% (active)	98% (active)
Cc1ccc(N2C(=O)CSC2=S)cc1Br	7%	46%	95.1% (active)	3%	11%	93% (active)	4%	49%	94.9% (active)	-1%	-11%	31.9%	-2%	24%	77.5% (active)	3%	64%	95.2% (active)
CS(=O)(=O)C(=Cc1ccccc1Cl)S(C)(=O)=O	30%	57%	-12.7%	20%	29%	-1.65%	11%	7%	4.05%	2%	13%	12.1%	0%	6%	5%	38%	62%	-28.1%
O=C1C(Cl)=C(NCCC2CCCN3CCCCC23)C(=O)c2ccccc21 (stereo not given)	13%	48%	65.3%	-8%	54%	53.4%	10%	55%	79.5% (active)	2%	37%	63.7%	2%	51%	26.1%	6%	27%	70.8% (active)
CN(/N=C\c1ccc2ccccc2c1)C1=NCCCN1	97% (active)	68%	56.8%	99% (active)	67%	33.6%	98% (active)	56%	49.6%	97% (active)	66%	7.7%	98% (active)	96% (active)	99.2% (active)	97% (active)	79% (active)	60.9%
C1CCC(C2CCC(N3CCCCC3)CC2)CC1 (stereo not given)	60%	78% (active)	85% (active)	45%	77% (active)	51.4%	58%	86% (active)	82.3% (active)	63%	62%	75.6% (active)	63%	84% (active)	72.8% (active)	67%	87% (active)	79.4% (active)
COC(=O)C(=O)N(c1cc(C)ccc1C)c1cc(C)ccc1C	-1%	85% (active)	96.2% (active)	1%	73% (active)	95.3% (active)	0%	57%	95% (active)	6%	26%	63.1%	3%	59%	94.3% (active)	-3%	81% (active)	92.7% (active)
CN(/N=C/c1ccc(C(=O)O)cc1)C1=NCCCCN1	-2%	29%	5.85%	-4%	25%	3.4%	-2%	45%	-7.95%	3%	12%	40.5%	2%	28%	3.2%	1%	33%	-11.1%
C=C(C)/C([O-])=N/[N+](C)(C)CC(O)CCCCCCCCCCCC (stereo not given)	34%	98% (active)	91.7% (active)	32%	99% (active)	91.5% (active)	60%	99% (active)	92.2% (active)	57%	99% (active)	90.3% (active)	67%	99% (active)	91.5% (active)	31%	98% (active)	90.2% (active)
COC(=O)c1nc(=S)[nH]c(C(=O)OC)c1C(=O)c1ccc([N+](=O)[O-])cc1	5%	84% (active)	96.8% (active)	-8%	64%	49.4%	-5%	80% (active)	96.5% (active)	2%	70% (active)	31.1%	5%	93% (active)	61.1%	-2%	93% (active)	91% (active)
COc1ccc(CCN2C(=O)C(=O)N(C3CCCCC3)C2=O)cc1OC	-1%	2%	75.4% (active)	-1%	0%	11.9%	-3%	-3%	26.9%	-2%	0%	12.8%	-2%	-5%	34.1%	-6%	-8%	38.4%
c1ccc2c(c1)N=c1ccccc1=P21c2ccccc2Nc2ccccc21	89% (active)	99% (active)	87.3% (active)	93% (active)	99% (active)	90.9% (active)	84% (active)	99% (active)	87.8% (active)	85% (active)	99% (active)	89.5% (active)	97% (active)	99% (active)	89.8% (active)	92% (active)	99% (active)	83.2% (active)
Cc1cccc(CC(C)(C)C)c1NC(=O)C(=O)C(C(=O)c1ccc2ccccc2c1)C1OC(=O)c2ccccc21 (stereo not given)	6%	78% (active)	52.8%	-1%	92% (active)	23.6%	9%	92% (active)	36.3%	-1%	76% (active)	12.8%	2%	93% (active)	52.1%	-1%	86% (active)	68.2%

— PubChem BioAssay (NCI)
